Test results taken from PubChem BioAssay (NCI).
About 83,000 compounds went through this panel and 20% of them were active in at least one assay; those are over-represented in the sample as a whole.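 96-well plates, one dose, 48 hours. Percent growth reported; active if below 10.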 A number with no mark means an inactive call. Active and inactive are the calls of the source.

Columns and labels:
Experiment in all cases: NCI-60 one-dose screen, 48 h (100 = growth as untreated, 0 = no growth, -100 = all killed)
Conditions in all cases: 10 µM unless noted
[1] = tested on: T-47D breast
[2] = tested on: BT-549 breast
[3] = tested on: MDA-MB-435 melanoma
[4] = tested on: MCF7 breast
[5] = tested on: HCT-116 colon
[6] = tested on: HCC-2998 colon
[7] = tested on: KM12 colon
[8] = tested on: SW-620 colon

## CS(=O)(=O)Nc1cccc(-c2ccc3ncnc(Nc4ccc(F)c(Cl)c4)c3c2)c1
[1]
  growth: -21.7% (active)
[2]
  growth: 35.4%
[3]
  growth: 38.7%
[4]
  growth: 15.3%
[5]
  growth: 16.1%
[6]
  growth: 20.2%
[7]
  growth: 21.6%

## CCC1CN2C(=N1)c1ccccc1-c1cc(Cl)ccc12 (stereo not given)
[1]
  growth: 21.9%
[2]
  growth: 42.5%
[3]
  growth: 25.4%
[4]
  growth: 4.59% (active)
[5]
  growth: 1.68% (active)
[6]
  growth: 28.5%
[7]
  growth: 16.7%

## CC(=O)O[C@@H]1[C@@H](OC(C)=O)[C@H](OC(C)=O)CO[C@H]1Nc1cccc2ccccc12
[1]
  growth: 86.6%
[2]
  growth: 89.1%
[3]
  growth: 102%
[8]
  growth: 98.4%
[6]
  growth: 94.2%
[7]
  growth: 84.2%

## COC(OC)C1(c2ccccc2)NC(=O)NC1=O (stereo not given)
[1]
  growth: 106%
[2]
  growth: 114%
[3]
  growth: 111%
[4]
  growth: 104%
[5]
  growth: 99.4%
[6]
  growth: 101%
[7]
  growth: 115%

## CC1CCc2cc(F)cc3c(=O)c(C(=O)O)cn1c23 (stereo not given)
[1]
  growth: 99.7%
[2]
  growth: 104%
[3]
  growth: 94.8%
[4]
  growth: 112%
[5]
  growth: 105%
[6]
  growth: 105%
[7]
  growth: 102%

## CCCC(C)(C)COC(=O)c1cccc(N)c1
[1]
  growth: 92%
[2]
  growth: 79.9%
[3]
  growth: 111%
[4]
  growth: 91.7%
[5]
  growth: 84.9%
[6]
  growth: 96.9%
[7]
  growth: 106%

## CN1C(=O)C2(SCC(C(=O)NCC(=O)OC(C)(C)C)N2C(=O)C2CCCCC2)c2ccccc21 (stereo not given)
[1]
  growth: 82.9%
[2]
  growth: 109%
[3]
  growth: 104%
[4]
  growth: 97.9%
[5]
  growth: 96.3%
[6]
  growth: 106%
[7]
  growth: 101%

## O=C1OC(c2ccc(-c3ccccc3)cc2)=C/C1=C/C=C/c1ccccc1
[1]
  growth: 101%
[2]
  growth: 111%
[3]
  growth: 106%
[4]
  growth: 87.9%
[5]
  growth: 88%
[6]
  growth: 106%
[7]
  growth: 103%

## CC(=O)n1cc(/C=C2\N=C(c3ccc(Cl)cc3)N(c3ccc(S(=O)(=O)Nc4nccs4)cc3)C2=O)c2ccccc21
[1]
  growth: 55.3%
[2]
  growth: 92.8%
[3]
  growth: 77%
[4]
  growth: 49.8%
[5]
  growth: 92.6%
[6]
  growth: 107%
[7]
  growth: 69.9%

## CC(C)(c1ccc(OCC(O)CNCc2ccco2)cc1)c1ccc(OCC(O)CNCc2ccco2)cc1 (stereo not given)
[1]
  growth: 72.4%
[3]
  growth: 89.5%
[8]
  growth: 90.3%
[4]
  growth: 85.4%
[5]
  growth: 60.2%
[6]
  growth: 46.6%
[7]
  growth: 82.6%

## Oc1ccc(O)c(-[n+]2ccccc2)c1
[1]
  growth: 110%
[3]
  growth: 109%
[8]
  growth: 96.9%
[4]
  growth: 102%
[5]
  growth: 93.3%
[6]
  growth: 102%
[7]
  growth: 107%

## CCC(N)(C(=O)O)c1ccc(F)cc1 (stereo not given)
[1]
  growth: 111%
[3]
  growth: 105%
[8]
  growth: 110%
[4]
  growth: 93.5%
[5]
  growth: 91.3%
[6]
  growth: 95.4%
[7]
  growth: 105%

## COc1ccc2c(c1)nnn1c3ncccc3c(N=O)c21
[1]
  growth: -0.214% (active)
[3]
  growth: -5.59% (active)
[8]
  growth: -80.3% (active)
[4]
  growth: -58.7% (active)
[5]
  growth: -86% (active)
[6]
  growth: 12.6%
[7]
  growth: 5.81% (active)

## Cn1c(I)c(C#C[Si](C)(C)C)c(=O)[nH]c1=O
[1]
  growth: 21.9%
[3]
  growth: 58.7%
[8]
  growth: -66.5% (active)
[4]
  growth: 82.1%
[5]
  growth: -43.1% (active)
[6]
  growth: -67.1% (active)
[7]
  growth: 103%

## CN1CCN(Cn2nc(-c3cc(F)c(Cl)cc3Cl)n(/N=C/c3ccc(N(C)C)cc3)c2=S)CC1
[1]
  growth: 93.7%
[3]
  growth: -7.65% (active)
[8]
  growth: 70.5%
[4]
  growth: 112%
[5]
  growth: 82.1%
[6]
  growth: 98%
[7]
  growth: 88.8%

## Nc1nccc2c1ccn2-c1cccc(NC(=O)c2ccc(N3CCOCC3)c(C(F)(F)F)c2)c1
[1]
  growth: 45.7%
[3]
  growth: 2.02% (active)
[8]
  growth: 25.5%
[4]
  growth: 16%
[5]
  growth: 7.23% (active)
[6]
  growth: 23.9%
[7]
  growth: -14.5% (active)

## O=C1C(SCCO)=C(SCCO)C(=O)N1c1ccc(-c2ccccc2)cc1
[1]
  growth: 24%
[3]
  growth: 92.2%
[8]
  growth: -66.9% (active)
[4]
  growth: 80.5%
[5]
  growth: 13.7%
[6]
  growth: 79.8%
[7]
  growth: 83.4%

## COc1ccc(-c2[nH]c3ccccc3c2/C=C(\C#N)S(=O)(=O)c2ccccc2)cc1
[1]
  growth: 66.7%
[3]
  growth: -5.59% (active)
[8]
  growth: 28.6%
[4]
  growth: 6.42% (active)
[5]
  growth: 11%
[6]
  growth: -29.2% (active)
[7]
  growth: 7.51% (active)

## CCOc1ccc(NC(=O)Nc2cc(C(C)C)ccc2C)cc1
[1]
  growth: 77.3%
[3]
  growth: 85%
[8]
  growth: 91.1%
[4]
  growth: 111%
[5]
  growth: 36.3%
[6]
  growth: 59.8%
[7]
  growth: 75.4%

## CC/C(=C(\CC)c1ccc(OCCN(CC)CC)cc1)c1ccc(OCCN(CC)CC)cc1
[1]
  growth: 12.3%
[3]
  growth: 15.4%
[8]
  growth: 9.59% (active)
[4]
  growth: 30.1%
[5]
  growth: 16.7%
[6]
  growth: 63.2%
[7]
  growth: 33.5%

## CC(=S)Nc1ccccc1
[1]
  growth: 100%
[3]
  growth: 99.4%
[8]
  growth: 96.8%
[4]
  growth: 95%
[5]
  growth: 104%
[6]
  growth: 105%
[7]
  growth: 106%

## O=C1OC(=O)C2C3CC(c4ccccc43)C12 (stereo not given)
[1]
  growth: 103%
[3]
  growth: 104%
[8]
  growth: 101%
[4]
  growth: 97.7%
[5]
  growth: 89.2%
[6]
  growth: 106%
[7]
  growth: 105%

## O=C(C[n+]1ccccc1Cl)c1ccc2c(c1)CCCC2
[1]
  growth: 79.6%
[3]
  growth: 92.1%
[8]
  growth: 82.8%
[4]
  growth: 95.8%
[5]
  growth: 80.3%
[6]
  growth: 103%
[7]
  growth: 82.2%

## C=C1C(=O)O[C@H]2[C@H]1CC/C(COC(=O)CCCC(=O)OC/C1=C/CC[C@@]3(C)O[C@H]3[C@H]3OC(=O)C(=C)[C@@H]3CC1)=C\CC[C@@]1(C)O[C@@H]21
[1]
  growth: 14.9%
[3]
  growth: 4.28% (active)
[8]
  growth: -35.9% (active)
[4]
  growth: 8.68% (active)
[5]
  growth: -53% (active)
[6]
  growth: 64.9%
[7]
  growth: 26%

## c1nc(SC2=NCCN2)c2[nH]cnc2n1
[1]
  growth: 21.8%
[3]
  growth: 24%
[8]
  growth: 58.5%
[4]
  growth: 14%
[5]
  growth: 37%
[6]
  growth: 32.8%
[7]
  growth: 47.2%

## Cc1ccc2oc(=O)cc(C3C(C#N)=C(N)Oc4c3ccc3ccccc43)c2c1 (stereo not given)
[1]
  growth: 69%
[3]
  growth: 6.57% (active)
[8]
  growth: 55%
[4]
  growth: 42.1%
[5]
  growth: 69.2%
[6]
  growth: 91.4%
[7]
  growth: 55.1%

## COc1cc(C(=O)C[n+]2ccccc2)ccc1OC(C)=O
[1]
  growth: 103%
[3]
  growth: 99.8%
[8]
  growth: 96.9%
[4]
  growth: 95.6%
[5]
  growth: 87.6%
[6]
  growth: 105%
[7]
  growth: 102%

## CC(=O)Oc1ccc(C(OC(C)=O)OC(C)=O)cc1
[1]
  growth: 72.1%
[3]
  growth: 104%
[8]
  growth: 112%
[4]
  growth: 98.5%
[5]
  growth: 92.8%
[6]
  growth: 97.2%
[7]
  growth: 98.6%
